CFTR F508del cor: correctors of CFTR F508del function in bronchial epithelial cells; CFBE cells, YFP halide quenching; stimulated with forskolin plus potentiator P3; % fluorescence drop versus neutral controls; 0.36% of 350,000 active; activity (quench increase), % at 7.58 µM; AID 720511;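 active = mean added fluorescence quench of at least 8% versus neutral control, with both replicates also reaching 8%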;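 also: cells transiently co-express mutant CFTR-F508del with the halide-sensitive YFP; corrector assay measuring rescue of mutant channel to the surface after 24 h compound exposure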
PAX8 inh HTS: lowers PAX8-driven luciferase in RMG-I cells; inhibition, % at 12.6 µM; AID 652154; RMG-I TPO-luciferase reporter, SteadyGlo, 24 h; 1.2% of 360,000 active;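 active = mean replicate inhibition at least 60% with every replicate also reaching 60%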;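 also: luciferase light reporting Pax8 driven TPO promoter activity; plate controls were median of neutral control wells for no effect and mitoxantrone controls for full effect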
EWS-Fli block: EWS/Fli transcriptional activity inhibition; A673 NR0B1-luciferase reporter, viability-normalised; AID 651661; inhibition, % at 12.6 µM; 0.67% of 350,000 active;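 active = mean inhibition of at least 50% after viability correction, with every replicate also passing that limit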;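 also: firefly luciferase signal divided by Alamar Blue viability fluorescence both relative to DMSO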
LGR2 inh: inhibitors of bursicon-induced Drosophila LGR2 receptor cAMP signaling; AID 720647; inhibition, % at 9.99 µM; HEK293 LGR2, CRE-luciferase, bursicon-stimulated, 4 h; 0.35% of 380,000 active;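 active = drop in luminescence signal, shown as inhibition above about 50% in the replicate tests, limit read from the data, passing the limit was not always enough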;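 also: agonist challenge used bursicon conditioned medium at about half maximal strength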
An asterisk follows results filed as active; ? = inconclusive; · = no result given. This is a sample that favours compounds with a hit; in the whole collection about 1.8% have one here.

SMILES | CFTR F508del cor | PAX8 inh HTS | EWS-Fli block | LGR2 inh
CC1CCN(S(=O)(=O)c2ccc(C(=O)NCc3ccco3)cc2)CC1 | 4.0 | -0.3 | 2.6 | 14.0
COc1ccc(OCC(O)Cn2c(=N)n(Cc3ccccc3)c3ccccc32)cc1 (configuration not stated) | · | 6.5 | · | ·
CCOc1cccc(C=NNC(=O)C(=O)Nc2cccc(C(F)(F)F)c2)c1O | 2.4 | 69.9* | 13.8 | 28.2
O=[N+]([O-])c1cc2c(ccc3occc32)o1 | -1.6 | 106.9* | 36.8 | 24.0
CCN(CC)S(=O)(=O)c1ccc(N/N=C/c2ccc(O)cc2O)nc1 | · | 72.4* | · | 43.1
COc1ccc(CN(C)C[C@@H]2OCCCC[C@@H](C)Oc3ccc(NC(=O)Nc4ccc(C(F)(F)F)cc4)cc3C(=O)N([C@@H](C)CO)C[C@H]2C)cc1 | -3.2 | 98.1* | 71.4* | ·
N=c1n(Cc2ccc(Cl)cc2)c2ccccc2n1CC(O)COc1ccccc1 (configuration not stated) | -0.2 | 55.7 | -15.2 | 83.3*
CCCN1C[C@@H](C)[C@@H](OC)CN(C)C(=O)c2ccc(NS(=O)(=O)c3ccccc3)cc2OC[C@H]1C | 1.6 | · | 7.6 | 7.5
CC(C)NC(=O)Nc1ccc2c(c1)C(=O)N([C@H](C)CO)C[C@H](C)[C@@H](CN(C)Cc1ccc(Cl)c(Cl)c1)OCCCC[C@@H](C)O2 | -0.6 | -14.0 | -3.9 | 6.0
CC(=O)c1ccccc1OCCCCN1CCCCC1 | 3.9 | -2.2 | 6.2 | -8.8
COc1ccc(OCC(=O)Nc2ccc3c(c2)nc(CCN2CCN(c4ccccn4)CC2)n3C)cc1 | 1.2 | 17.0 | 1.5 | 10.1
Cc1ccn2c(Nc3ccccc3)c(-c3ccccn3)nc2c1 | -3.0 | 18.4 | 51.9* | 8.2
COc1ccc(S(=O)(=O)Nc2ccc3c(c2)CC(=O)N([C@H](C)CO)C[C@H](C)[C@@H](CN(C)Cc2ccc(Oc4ccccc4)cc2)O3)cc1 | 3.9 | 68.0* | 27.7 | 4.8
C[C@@H]1CN([C@H](C)CO)C(=O)Cc2cc(NC(=O)CCCCCC(=O)Nc3ccccc3N)ccc2O[C@@H]1CN(C)C(=O)Nc1ccc(F)cc1 | -1.6 | · | 4.3 | -1.9
Cc1ccccc1Nc1nc(N)nc(CCl)n1 | -4.9 | 102.1* | 61.3* | ·
Cc1ccc(S(=O)(=O)Nc2ccc3c(c2)CC(=O)N([C@H](C)CO)C[C@H](C)[C@@H](CN(C)Cc2ccc(Cl)c(Cl)c2)O3)cc1 | 6.8 | 82.0* | 9.9 | 14.1
O=c1cccc2n1Cc1cc3ccccc3nc1-2 | -0.5 | -90.7 | -101.3 | -61.7
COc1ccc(-c2cc(C(=O)Nc3cccc(O)c3)no2)cc1 | -4.1 | -16.4 | 69.1* | 34.8
Cc1noc(C)c1S(=O)(=O)Nc1ccc2c(c1)CC(=O)N([C@@H](C)CO)C[C@@H](C)[C@H](CN(C)Cc1ccc(Cl)c(Cl)c1)O2 | -3.2 | 88.2* | 16.9 | 22.7
CO[C@H]1CN(C)C(=O)c2cccc(C#N)c2OCC[C@H]2CC[C@@H](OC)[C@H](CN(C)C(=O)[C@H]1C)O2 | · | 2.7 | 3.1 | 5.8
S=c1[nH]nc(-c2n[nH]c3c2CCC3)n1/N=C/C=C/c1ccccc1 | -7.9 | 6.3 | 12.2 | -1.7
O=C(C[C@H]1C[C@@H]2c3cc(NC(=O)Nc4ccc(C(F)(F)F)cc4)ccc3O[C@@H]2[C@@H](CO)O1)NCCc1ccccc1 | 4.7 | 98.8* | 38.1 | 29.4
CCCNC(=O)C1(C)CCCN(C(=O)c2ccc3c(c2)CCO3)C1 (configuration not stated) | -2.8 | 2.3 | 2.4 | 8.9
C[C@H](CO)N1C[C@H](C)[C@H](CN(C)Cc2ccc(C(F)(F)F)cc2)OCCCC[C@H](C)Oc2ccc(NC(=O)Nc3ccc(F)cc3)cc2C1=O | -1.8 | 52.0 | 18.7 | 18.5
C[C@@H]1CN([C@H](C)CO)C(=O)c2cc(NC(=O)CCC(F)(F)F)ccc2O[C@@H]1CN(C)Cc1ccc(-c2ccccc2)cc1 | 0.8 | · | 6.3 | -6.8
SMILES | CFTR F508del cor | PAX8 inh HTS | EWS-Fli block | LGR2 inh
C[C@H](CO)N1C[C@H](C)[C@@H](CN(C)Cc2cccnc2)Oc2cc(-c3cncnc3)ccc2S1(=O)=O | 1.8 | · | -25.2 | 14.3
O=C(CCl)NCc1cc(-c2ccc(Cl)cc2)no1 | -5.5 | 63.8* | 62.1* | 15.1
O=C(N/N=C/c1ccc(O)cc1O)c1ccc(CN2C(=O)c3cccc4cccc2c34)cc1 | 2.4 | 66.7* | 11.1 | 25.3
CCOC(=O)N1CCN(C(=O)COc2ccccc2Cl)CC1 | · | -27.6 | · | ·
CC(=NCCc1c(C)[nH]c2ccc(OCc3ccccc3)cc12)C1=C(O)CC(c2ccccc2)CC1=O (configuration not stated) | 0.9 | 6.0 | 20.9 | 17.1
Cc1ccc2nc(-c3ccco3)c(Cc3ccccc3)n2c1 | -0.3 | 66.1* | -68.6 | -20.8
CCCOc1ccc2cc(-c3ccccn3)c(=O)oc2c1 | 1.5 | 73.8* | 77.2* | 88.5*
O=C(/C=C\Nc1ccccc1Br)c1ccc2c(c1)OCO2 | -2.6 | -49.9 | 75.2* | 79.1*
O=C(N[C@@H]1CC[C@@H](CCNS(=O)(=O)c2ccc(F)cc2)O[C@@H]1CO)C1CCOCC1 | -0.2 | 8.8 | -16.5 | 3.1
COc1ccc(C[C@@H]2CCc3cnnn3COC[C@H](Cc3ccccc3)NC2=O)cc1 | · | 8.7 | 1.3 | -19.8
COc1ccc(CN(C)C[C@@H]2OCCCC[C@H](C)Oc3ccc(NS(=O)(=O)c4ccc(C)cc4)cc3C(=O)N([C@H](C)CO)C[C@H]2C)cc1 | -2.1 | 82.3* | 10.7 | 14.4
Cc1ccc(S(=O)(=O)/C(=C/Cl)NC(=O)c2ccccc2)cc1 | · | 93.9* | · | 40.4
CC1CCN(C(=O)CCNS(=O)(=O)c2ccc3c(c2)oc(=O)n3C)CC1 | -0.4 | 18.4 | -6.3 | 7.8
CSc1ccccc1OCc1cc(C(=O)NC2CCc3ccccc32)no1 (configuration not stated) | 1.9 | 9.6 | 3.9 | -15.7
CC1CCC(C(C)C)C(OC(=O)C[n+]2cc(-c3ccc(Cl)cc3)n3c2CCC3)C1 (configuration not stated) | 4.4 | 41.1 | 13.7 | 32.7
Nc1c2ccccc2nc2ccccc12 | 19.7* | -12.3 | 44.8 | 96.0*
O=C1CC(c2ccc(Cl)cc2)Oc2ccc(Cl)cc21 (configuration not stated) | 0.2 | 2.3 | -24.0 | 18.3
CCCCc1ccc(NC(=O)CSc2nc(=O)n(CCN(CC)CC)c3c2CCCC3)cc1 | -0.1 | ? | 27.7 | 11.4
Cc1nc(-c2ccc(C(=O)Nc3ccccc3F)cc2)cs1 | 2.7 | -3.6 | 61.1* | 83.2*
C[C@]12CCC(=O)CC1=CCC1C3CC=C(C#N)[C@@]3(C)CC[C@@]12O (some centres not stated) | 1.3 | 37.1 | -9.7 | -2.2
Cc1ccc(S(=O)(=O)Nc2ccc3c(c2)CC(=O)N([C@H](C)CO)C[C@@H](C)[C@H](CN(C)Cc2ccc(Cl)c(Cl)c2)O3)cc1 | 4.0 | -4.0 | 0.9 | -9.5
COc1ccc(/C=C2\SC(=Nc3ccccc3OC)NC2=O)cc1 | 6.0 | 23.6 | 3.7 | -5.3
O=C1CN(S(=O)(=O)Cc2ccccc2)C[C@H]2[C@H](c3ccc(C#Cc4ccc(F)cc4)cc3)[C@H](CO)N12 | 0.6 | 98.6* | 0.7 | ·
CN(C)c1ccc(-c2sc(Nc3ccccc3)n[n+]2-c2ccc(F)cc2)cc1 | 1.6 | 1.6 | -1.8 | -11.7
C[C@@H]1CN([C@H](C)CO)C(=O)c2cccc(NC(=O)Nc3ccc(C(F)(F)F)cc3)c2O[C@@H]1CN(C)C(=O)Nc1ccccc1 | 1.8 | 11.4 | 7.6 | 15.3
SMILES | CFTR F508del cor | PAX8 inh HTS | EWS-Fli block | LGR2 inh
COc1ccc(/C=C2/CCC(CN3CCOCC3)C2=O)cc1 (configuration not stated) | -0.9 | 5.0 | 56.7* | -8.9
CC(=NNC(=S)N1CCN(c2ccccn2)CC1)c1ccccn1 | -3.1 | -29.9 | -9.2 | -16.9
COc1ccc(CN(C)C[C@@H]2Oc3ccc(NC(=O)NC(C)C)cc3CC(=O)N([C@H](C)CO)C[C@H]2C)cc1 | -0.3 | -9.3 | · | -4.0
C[C@@H]1CN([C@@H](C)CO)C(=O)Cc2cc(NC(=O)Nc3ccc(C(F)(F)F)cc3)ccc2O[C@H]1CN(C)Cc1ccccc1 | 1.6 | 67.9* | 13.6 | 0.5
COc1ccc2c3c(n(C)c2c1)[C@H](CO)N(Cc1ccccc1)CC31CCN(S(=O)(=O)c2ccc(C)cc2)CC1 | 1.0 | 83.9* | 42.2 | 23.3
COc1ccc(OC)c(-c2nnc3n2N=C(c2ccc(OC)c(OC)c2)CS3)c1 | 9.5* | 53.1 | 55.8* | -22.7
COCC(=O)N1C[C@@H](C)[C@H](OC)CN(C)C(=O)c2ccc(NC(=O)Nc3cccc(F)c3)cc2OC[C@H]1C | 0.7 | · | -8.6 | -12.5
CC(=O)OC[C@H]1O[C@H](C#Cc2ccc(C(C)(C)C)cc2)C=C[C@H]1OC(=O)Nc1ccccc1 | -0.6 | 24.0 | 20.6 | 13.7

Screens from PubChem BioAssay.
